Myeloid diff MLP – compounds promoting myeloid differentiation | ER-HoxA9 myeloid progenitors, lysozyme-GFP differentiation, flow cytometry | calls only at 10 µM | 1% of 360,000 active | AID 624256;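 active = normalized GFP-positive differentiation at or above the plate's own cutoff, the solvent-only control mean plus 3 SD; inconclusive = no clear call, values can overlap the other calls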;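 also: cells exposed to compound for four days before flow analysis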
CRFR2-BP ag – agonists of human CRF-binding protein/CRF-R2 receptor complex; HEK293 CRF-R2/CRF-BP, calcium dye fluorescence (FLIPR); percent of saturating CRF peptide response; activation, % at 13.2 µM; 0.46% of 350,000 active; AID 588473;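 active = activation of at least 50%, plus an integration ratio under a set limit after plate pattern correction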;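 also: plate controls were neutral control wells without compound for no effect and CRF at EC100 for full effect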
CRFBP-R2 block – antagonists of CRF-binding protein/CRF-R2 receptor complex. inhibition, % at 11.8 µM. AID 588475. HEK293 CRF-R2/CRF-BP, CRF-induced calcium fluorescence. 0.59% of 350,000 active;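 active = inhibition of the ligand-induced calcium signal above about 50% at the single tested concentration, limit read from the data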
RTF Ca sens act – cardiac RTF calcium sensitization; P19429+P45379; IANBD-labeled TnC RTF fluorescence at EC20 calcium; 0% EC20 calcium, 100% full calcium; activation, % at 7.2 µM; 0.24% of 340,000 active;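 active = activation above the mean over all tested compounds plus 3 SD, cut at about 30% in these data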;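 also: rise in fluorescence read as greater calcium sensitivity of cardiac thin filaments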
Cardiac RTF inh – cardiac RTF calcium desensitization; P19429+P45379; IANBD-labeled cardiac RTF, Ca2+ fluorescence; 0.12% of 340,000 active; inhibition, % at 7.15 µM;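 active = inhibition above the mean inhibition of all tested compounds plus 3 SD, cut at about 17% in these data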;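 also: assay run at fixed EC70 calcium of 1.6 mM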
* marks the source's active call; other numbers are inactive results; i = inactive; ? = inconclusive; · = not tested or not shown; + = active, no number. This is a sample that favours compounds with a hit; in the whole collection about 2.2% have one here.

SMILES	Myeloid diff MLP	CRFR2-BP ag	CRFBP-R2 block	RTF Ca sens act	Cardiac RTF inh
Cc1c(CCC(=O)NCCCC(=O)O)c(=O)oc2cc3oc4c(c3cc12)CCCC4	i	3	-8	-1	1
CN(NC(=O)Nc1ccccc1)c1cnn(C)c(=O)c1Cl	i	3	120*	·	·
Cc1ccc(CO/N=C\Cc2snc(Sc3ncc(C(F)(F)F)cc3Cl)c2C#N)cc1	+	4	-15	-6	3
Cc1cccc(CSC2=NCCN2S(=O)(=O)c2ccc(F)cc2)c1	i	3	5	-5	1
O=C1NC[C@@H](CCCCN2CCN(CCC3CCCCC3)C(=O)C2=O)N(CC2CCCCC2)C1=O	i	·	·	·	·
CCOC(=O)c1c(NC(=O)CSc2nc3ccccc3s2)sc(C)c1C	+	7	-1	6	-2
COC(=O)[C@@]12CCCCN1[C@H](c1ccc(-c3ccc(OC)cc3)cc1)[C@H]1C(=O)N(C)C(=O)[C@H]12	+	1	8	-2	-2
CCCCC(=O)N1CCCC(C(=O)OCC)C1 (stereo not drawn)	+	1	-12	-2	1
COc1ccccc1C(=O)NCCC(=O)N1CCN(c2ccccc2O)CC1	i	0	71*	-6	3
O=C(c1cccc(S(=O)(=O)NCc2ccccc2)c1)N1CCN(c2ccccc2)CC1	+	-5	-18	-4	-2
O=[N+]([O-])c1ccc(NC(=S)NCc2ccncc2)cc1	i	2	16	-1	9
COc1cc(C[C@H](C)[C@H](C)Cc2ccc3c(c2)OCO3)ccc1O	i	0	59*	-5	-3
CCN(C)C1CN(Cc2cn(Cc3ccc(C)cc3)nn2)S(=O)(=O)C1 (stereo not drawn)	i	·	·	·	·
CCOc1ccc(Br)cc1C(=O)Nc1ccc(C(=O)NCC(C)C)cc1	+	0	4	2	1
O=C(c1ccco1)N1CCN(Cc2cc(=O)c(OCc3ccc(F)cc3)co2)CC1	i	0	3	11	6
C/C(=C(/CCO)SSCC1CCCO1)N(C=O)Cc1cnc(C)nc1N (stereo not drawn)	+	-1	-6	-1	8
N#C/C(N=Nc1ccccc1O)=N\Nc1ccccc1O	i	61*	97*	-5	-21
Cc1ccc(CC(=O)N/N=C/c2ccc3c(c2)OCO3)cc1	i	-5	-15	2	-2
O=C(Nc1ccc(Cl)cc1)Nc1ccccc1C(=O)O	i	2	5	11	-3
NC(C(=O)O)C(c1ccccc1)C(F)F (stereo not drawn)	·	0	0	·	·
O=C(O)c1cccc(N/N=C/c2ccc(OC(F)(F)F)cc2)c1	i	-2	-2	-2	1
CN1CCN(S(=O)(=O)c2cccc(C(=O)Nc3cc(C(F)(F)F)ccc3N3CCCCC3)c2)CC1	+	1	-19	-14	0
CCOc1ccc(CCNC(=O)COC(=O)C2CC2)cc1OCC	i	1	-15	-5	-18
Cc1ccsc1C1NC(=O)c2c(sc3c2CCN(C)C3)N1 (stereo not drawn)	i	65*	-2	29	-47
CCC1(C)Cc2ccccc2-c2c1c(=O)n(-c1ccc(C)cc1)c1nnnn21 (stereo not drawn)	i	2	-14	6	1
SMILES	Myeloid diff MLP	CRFR2-BP ag	CRFBP-R2 block	RTF Ca sens act	Cardiac RTF inh
O=C(Cc1c(Cl)cccc1Cl)OCC(=O)N1CCN(C(=O)c2ccco2)CC1	i	0	-11	1	-6
COc1ccc(CC(=O)NNC(=O)c2c(-c3ccccc3Cl)noc2C)cc1OC	i	-1	1	3	-9
COc1ccc(/C(C)=N/Nc2nc3ccccc3n3cnnc23)cc1OC	·	-2	-8	·	·
O/N=C(/c1ccccc1)c1cc2cc(Br)cc(Br)c2o1	i	1	-3	-5	2
CCN(CC)CCNC(=O)C12CC3CC(CC(C3)C1)C2	+	-2	20	4	-2
COc1cccc(/C=C2\SC(=S)N(NS(=O)(=O)c3ccccc3)C2=O)c1OC	i	0	63*	-5	-6
CC1(c2ccccc2)CC(C)(C)N2C(=O)/C(=C3\SC(=S)NC3=O)c3cccc1c32 (stereo not drawn)	i	1	54*	-1	-20

Screening data (PubChem)
